Records with an inconclusive call do not appear. Activity calls are given as the source filed them. The calls were made as follows: active = hit-call score of the fitted dose curve at least 0.9, where 1 is the maximum; inconclusive = response in the unintended direction; inactive = score below 0.9.

Androgen receptor (Homo sapiens), sequence (P10275 whole entry, looked up): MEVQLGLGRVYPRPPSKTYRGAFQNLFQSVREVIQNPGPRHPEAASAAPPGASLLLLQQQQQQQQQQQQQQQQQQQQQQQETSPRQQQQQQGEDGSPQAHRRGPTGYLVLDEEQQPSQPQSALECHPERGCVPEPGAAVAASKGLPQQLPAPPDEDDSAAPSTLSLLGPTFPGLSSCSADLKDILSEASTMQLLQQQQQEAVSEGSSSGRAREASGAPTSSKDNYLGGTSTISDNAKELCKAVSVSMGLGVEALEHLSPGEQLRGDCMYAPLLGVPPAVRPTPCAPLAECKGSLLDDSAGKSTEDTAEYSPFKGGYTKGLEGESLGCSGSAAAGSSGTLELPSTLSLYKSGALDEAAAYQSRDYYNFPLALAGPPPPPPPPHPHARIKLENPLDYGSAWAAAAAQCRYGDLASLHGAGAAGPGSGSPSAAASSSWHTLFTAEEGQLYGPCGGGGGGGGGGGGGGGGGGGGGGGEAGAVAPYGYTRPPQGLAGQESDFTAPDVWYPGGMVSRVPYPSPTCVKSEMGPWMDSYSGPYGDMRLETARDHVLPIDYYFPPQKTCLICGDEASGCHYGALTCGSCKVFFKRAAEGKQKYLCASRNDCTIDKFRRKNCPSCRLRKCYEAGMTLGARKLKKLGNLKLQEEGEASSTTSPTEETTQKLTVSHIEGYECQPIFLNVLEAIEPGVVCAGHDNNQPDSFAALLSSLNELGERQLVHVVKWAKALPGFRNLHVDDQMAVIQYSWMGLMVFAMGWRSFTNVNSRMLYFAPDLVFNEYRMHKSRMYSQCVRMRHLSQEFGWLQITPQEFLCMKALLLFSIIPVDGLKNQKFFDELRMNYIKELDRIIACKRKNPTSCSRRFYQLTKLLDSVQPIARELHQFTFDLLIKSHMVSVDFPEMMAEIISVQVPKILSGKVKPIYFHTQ

The target in this experiment is Androgen receptor (Homo sapiens) (UniProt P10275). Put plainly: ATG_AR_TRANS: Attagene TRANS-FACTORIAL HepG2 Assay for human Androgen Receptor (AR) (AID 2282973). The following applies: HepG2 Attagene TRANS-FACTORIAL AR reporter transcription. The method, then:
ATG_TRANS is a cell-based, multiplexed-readout assay that uses HepG2, a human liver cell line, with measurements taken at 24 hours after chemical dosing in a 24-well plate.ATG_AR_TRANS is one of 30 assay component(s) measured or calculated from the ATG_TRANS assay. It is designed to make measurements of mRNA induction, a form of inducible reporter, as detected with fluorescence intensity signals by Reverse transcription polymerase chain reaction (RT-PCR) and Capillary electrophoresis technology.Data from the assay component ATG_AR_TRANS was analyzed into 1 assay endpoint. This assay endpoint, ATG_AR_TRANS, was analyzed in the positive analysis fitting direction relative to DMSO as the negative control and baseline of activity. Using a type of inducible reporter, measures of mRNA for gain-of-signal activity can be used to understand the reporter gene at the transcription factor-level as they relate to the gene AR. Furthermore, this assay endpoint can be referred to as a primary readout, because this assay has produced multiple assay endpoints where this one serves a reporter gene function. To generalize the intended target to other relatable targets, this assay endpoint is annotated to the nuclear receptor intended target family, where the subfamily is steroidal.
Human liver HepG2 cells are transiently transfected with multiple reporter transcription units (MRTUs) in 6-well plates using FuGene 6 reagent (Roche; 3 ml FuGene/1 mg DNA). The MRTU constructs are regulated by a cis-regulating element (promoter). […] A major difference between the CIS and TRANS system is that in CIS activities of endogenous TFs are measured, whereas the TRANS assay evaluates changes in activities of exogenous, chimeric NR-Gal4 proteins. […] At the end of 24 hour incubation, total RNA was isolated using TriZol reagent (Invitrogen). The isolated RNA is then reverse-transcribed using oligo(dT) primer and Mo-MLV reverse transcriptase (Invitrogen) with DNAse I (Ambion) treatment for 30 min. The one-tenth of the produced cDNA was amplified by PCR using Taq DNA polymerase (Invitrogen) and two reporter sequence-specific primers. The PCR products were fluorescently labeled by primer extension with 6-arboxyfluorescein (6-FAM) 5'-labeled reporter sequence-specific primer (2 min at 95 C, 20 s at 68 C and 10 min at 72 C) and these products were digested with 5U of HpaI (New England Biolabs) for 2h at 37 C. The fragments were purified using Qiaquick PCR columns (Qiagen), analyzed on an ABI 3130xL genetic analyzer (Applied Biosystems) with peak positions identified by using a set of X-rhodamine (ROX)-labeled MapMarker1000 molecular weight standards (BioVentures). The raw capillary electrophoresis data was processed using Attagraph software (Attagene).
For `CC(C)Oc1cc(-n2nc(C(C)(C)C)oc2=O)c(Cl)cc1Cl`, the compound was classed as inactive. As to `O=C(Nc1ccccc1)Nc1ccnc(Cl)c1`, the call was inactive. Consider `CCCC1COC(Cn2cncn2)(c2ccc(Cl)cc2Cl)O1` (stereo unspecified), for which the compound was classed as inactive. `COc1nc(C)nc(NC(=O)NS(=O)(=O)c2ccccc2CCC(F)(F)F)n1`: the outcome was inactive. As for `CCOC(=O)CC(SP(=S)(OC)OC)C(=O)OCC` (stereo unspecified), the entry is “inactive”; as for `N#Cc1nn(-c2c(Cl)cc(C(F)(F)F)cc2Cl)c(N)c1S(=O)C(F)(F)F` (stereo unspecified), “inactive”; as for `Cc1cc(Cl)ccc1OCC(=O)O`, “inactive”.

Consider `Cc1ccc(-c2c(Cl)nc(C#N)n2S(=O)(=O)N(C)C)cc1`, for which the call was inactive. For the compound `CN(C)C(=S)SSC(=S)N(C)C`, the result was inactive. As to `N#CC(CCc1ccc(Cl)cc1)(Cn1cncn1)c1ccccc1` (stereo unspecified), the call was inactive. Turning to `CO/C=C(/C(=O)OC)c1ccccc1Oc1cc(Oc2ccccc2C#N)ncn1`, the call was inactive.
